Measured values from PubChem BioAssay (NCI).
About 83,000 compounds went through this panel and 20% of them were active in at least one assay; those are over-represented in the sample as a whole.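 Activity criterion: percent growth below 10, measured after cells in 96-well plates were exposed to a single compound concentration for 48 hours.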 The source made the active and inactive calls.

How the values were obtained:
Assay in all cases: NCI-60 one-dose screen, 48 h (100 = growth as untreated, 0 = no growth, -100 = all killed)
Conditions in all cases: 10 µM unless noted
[1] = tested on: OVCAR-8 ovarian
[2] = tested on: OVCAR-5 ovarian
[3] = tested on: OVCAR-4 ovarian
[4] = tested on: SK-OV-3 ovarian
[5] = tested on: IGROV1 ovarian
[6] = tested on: OVCAR-3 ovarian
[7] = tested on: HS 578T breast
[8] = tested on: NCI/ADR-RES ovarian
[9] = tested on: T-47D breast
[10] = tested on: RPMI-8226 leukemia

Measured: growth

Nc1ncnc(N)c1NC(=O)c1ccc(OCc2ccccc2)cc1
inactive: [1] 102% | [2] 106% | [3] 107% | [4] 102% | [5] 106% | [6] 110% | [7] 103% | [8] 113% | [9] 96%

CCOC(=O)c1sc(-c2ccc(OS(=O)(=O)c3cccs3)c(C=O)c2)nc1C
inactive: [2] 33.1% | [4] 123% | [7] 11.2% | [9] 19.1%
active: [1] -5.05% | [3] 4.5% | [5] -36.2% | [6] -9.03% | [8] -2.63%

COc1ccc(C)c2sc(N(Cc3cccnc3)C(=O)c3ccc(C#N)cc3)nc12
inactive: [2] 24.3% | [3] 14.3% | [4] 12.6% | [6] 15.1%
active: [1] -10.5% | [5] -14.3% | [7] -1.42% | [8] 9.32% | [9] -0.727%

O=C(NC1C(O)OC(CO)C(O)C1O)NS(=O)(=O)c1ccc(Cl)cc1 (configuration not stated)
inactive: [1] 102% | [2] 99.7% | [3] 105% | [4] 105% | [5] 107% | [6] 112% | [7] 98.7% | [8] 105% | [9] 91.3%

CCCCc1ccc(NS(=O)(=O)c2cc3c4c(c2)CCN4C(=O)CC3)cc1
active: [8] 7.47%
inactive: [10] 21.9% | [1] 15.9% | [4] 30.8% | [5] 11.3% | [6] 32.2% | [7] 47.8% | [9] 25.4%

CCOC(=O)c1sc(-c2ccc(OS(=O)(=O)C[C@]34CCC(CC3=O)C4(C)C)c(C=O)c2)nc1C
inactive: [1] 11.6% | [2] 46.9% | [3] 18.6% | [4] 46% | [7] 31.6% | [8] 11%
active: [5] -21.8% | [6] -5%

O=C(O)CCCN1C(=O)C2C3CCC(C3)C2C1=O (configuration not stated)
inactive: [1] 103% | [2] 104% | [3] 109% | [4] 103% | [5] 102% | [6] 112% | [7] 115% | [8] 108% | [9] 101%

CCC1=C[C@@H]2CN(C1)Cc1c([nH]c3ccccc13)[C@@](C(=O)OC)(c1cc3c(cc1OC)N(C)[C@H]1[C@@](O)(C(=O)OC)[C@H](OC(C)=O)[C@]4(CC)[C@@H]5C[C@@H]5CN5CC[C@]31[C@@H]54)C2
active: [4] -24% | [5] 1.74% | [6] -25.8% | [7] -5.73% | [8] 1.35%
inactive: [1] 14.5% | [2] 44.6% | [3] 14.6% | [9] 72%

CN=c1ccc2nc3ccc(N)cc3sc-2c1
active: [1] 2.77% | [3] -11.2% | [8] 5.34%
inactive: [2] 24.6% | [4] 30.1% | [5] 22.3% | [6] 10.8% | [7] 59% | [9] 20.1%

COC(=O)[C@H]1CCCN1C(=O)[C@H]1CCCN1C(=O)[C@H](Cc1c[nH]c2ccccc12)NC(=S)Nc1cc(C(F)(F)F)cc(C(F)(F)F)c1
inactive: [1] 68.5% | [2] 71.1% | [3] 62% | [4] 85.2% | [5] 44.6% | [6] 63.7% | [7] 44.8% | [8] 93.2% | [9] 56.5%

O=C(N=Nc1c(O)[nH]c2ccccc12)c1oc2ccccc2c1CN1CCN(c2ccccc2)CC1
inactive: [7] 27.3%
active: [10] 7.75% | [1] 6.9% | [3] -79% | [5] -5.86% | [6] -69.9% | [8] -34.9% | [9] -17.7%

COc1cccc(C(=O)NC(c2ccc(C)cc2)c2cc(Cl)c3cccnc3c2O)c1 (configuration not stated)
inactive: [2] 38.6% | [3] 24.9% | [4] 16.2% | [6] 30% | [7] 34.5%
active: [1] 1.23% | [5] -5.14% | [8] 6.12% | [9] 6.13%

CCOC(=O)C(CC(=O)O)=C(C(=O)OCC)C(=O)OCC
inactive: [1] 99.9% | [2] 109% | [3] 90.2% | [4] 110% | [5] 111% | [6] 111% | [7] 107% | [8] 112% | [9] 100%

CC1=C(C(=O)OCC2CCN(C(=O)OC(C)(C)C)CC2)[C@H](c2cccc(Br)c2)C2=C(CC(C)(C)CC2=O)N1
inactive: [1] 21.7% | [2] 64.8% | [3] 40% | [4] 56% | [5] 35.9% | [6] 30.9% | [7] 53.5% | [8] 25.3% | [9] 22%

CC(=O)n1cc(-c2c[nH]c3ccccc23)c(-c2ccc(Cl)cc2)n1
inactive: [1] 96.8% | [2] 94.2% | [3] 62% | [4] 95.9% | [5] 74.9% | [6] 90% | [7] 94% | [8] 86.4% | [9] 72.7%

Cn1nc(C(C)(C)C)cc1NC(=O)Cc1ccc(/C=C2\C(=O)Nc3ccccc32)cc1
inactive: [1] 54.6% | [2] 107% | [3] 47.6% | [4] 60.7% | [5] 59% | [6] 64.5% | [7] 74.7% | [8] 66.9% | [9] 14.9%

Cc1ccc2[nH]c(=O)cc(-n3nncc3Cn3c4ccccc4c4ccccc43)c2c1
inactive: [1] 94.9% | [2] 104% | [3] 98.7% | [4] 91.4% | [5] 103% | [6] 101% | [7] 88.4% | [8] 99.5% | [9] 106%

CCOC(=O)CSc1c(-c2ccccc2)c2cc(Cl)ccc2[nH]c1=O
inactive: [1] 115% | [2] 105% | [3] 89.1% | [4] 107% | [5] 99.1% | [6] 106% | [7] 84.2% | [8] 84.3% | [9] 98.1%

COc1ccc(-c2nnc(COc3ccc(C(=O)/C=C/c4ccco4)cc3)o2)cc1
inactive: [1] 73.9% | [2] 97.7% | [3] 67.9% | [4] 92.8% | [5] 87.6% | [6] 64.1% | [7] 92.6% | [8] 89.2% | [9] 80.6%

CN1C(=O)N(C)C2Nn3c(s/c(=C4\C(=O)N(CCc5ccccc5)c5ccccc54)c3=O)=NC21 (configuration not stated)
inactive: [10] 57.2% | [1] 80.9% | [4] 76.9% | [5] 83% | [6] 39.7% | [7] 70.5% | [8] 43.8% | [9] 67.6%

Cc1ccc2nc(NC(=O)CSC(=S)N3CCN(c4ccccc4)CC3)sc2c1
active: [5] -4.12%
inactive: [10] 79.3% | [2] 95.6% | [3] 92.7% | [4] 111% | [6] 104% | [7] 104% | [8] 88.2% | [9] 85.7%

S=C1CCCC(=S)N1
inactive: [1] 105% | [2] 100% | [3] 104% | [4] 91.6% | [5] 107% | [6] 112% | [7] 99.8% | [8] 99.5%

COc1ccc(C(=O)C2CC2c2ccc(Cl)cc2)cc1 (configuration not stated)
inactive: [1] 78.2% | [2] 115% | [3] 72.2% | [4] 104% | [5] 83.7% | [6] 74.7% | [7] 82.4% | [8] 78.9% | [9] 80.8%

COc1ccc(CCN2C(=O)CCSC2=S)cc1
active: [6] 9.45%
inactive: [1] 63.7% | [2] 98.1% | [3] 74.8% | [4] 102% | [5] 41.7% | [7] 87.7% | [8] 71.7% | [9] 62%

OC(c1ccccc1)c1nnc(SCc2ccccc2)n1Cc1ccccc1 (configuration not stated)
inactive: [1] 98.8% | [2] 92.8% | [3] 81.6% | [4] 90% | [5] 93.7% | [6] 103% | [7] 94% | [8] 92.8% | [9] 85.2%

COc1cc(NC(=O)CCSc2nc3ccccc3c(=O)n2Cc2ccccc2)cc(OC)c1OC
inactive: [1] 79.3% | [2] 91% | [3] 63.4% | [4] 99.3% | [5] 99.4% | [6] 88.1% | [7] 77.3% | [8] 82.1% | [9] 78.1%

COc1ccccc1CNC(=O)C1c2ccccc2C(=O)N(CC(C)C)C1c1cccs1 (configuration not stated)
inactive: [1] 50.5% | [2] 84.2% | [4] 106% | [5] 71.8% | [6] 58% | [7] 68.8% | [8] 71.4% | [9] 42.5%
